Screens: PubChem BioAssay, Buhrlage Lab, Dana-Farber Cancer Institute and Novartis Institutes for BioMedical Research (Cambridge, Mass)
In the library only some 14% were active in any assay of this set; here they are far more common.
USP30 inh – inhibitors of human USP30 deubiquitinase. purified USP30, Ub-rhodamine cleavage fluorescence. Ubiquitin carboxyl-terminal hydrolase 30 (Homo sapiens), Q70CQ3. inhibition, % at 25 µM. hit rate 5.3% among 47,000
USP17 inh – inhibitors of human USP17 deubiquitinase | Ubiquitin carboxyl-terminal hydrolase 17-like protein 5 (Homo sapiens), A8MUK1 | purified USP17, Ub-rhodamine cleavage fluorescence, 3 h | inhibition, % at 50 µM | hit rate 6.5% among 47,000 | AID 1645855, 2021
USP28 inh – inhibitors of human USP28 deubiquitinase; AID 1645857, 2021; Ubiquitin carboxyl-terminal hydrolase 28 (Homo sapiens), Q96RU2; inhibition, % at 25 µM; hit rate 3% among 47,000; purified USP28, Ub-rhodamine cleavage fluorescence, 30 min
USP8 block – inhibitors of human USP8 deubiquitinase; Ubiquitin carboxyl-terminal hydrolase 8 (Homo sapiens), P40818; purified USP8, Ub-rhodamine cleavage fluorescence, 30 min; inhibition, % at 20 µM; hit rate 4.2% among 47,000
Hits are given with their value; n = inactive; x = no result shown. Cut-off read from the data, not from the text of the source: active = inhibition above about 30%; inactive = the rest.

SMILES	USP30 inh	USP17 inh	USP28 inh	USP8 block
Cc1ccccc1C(=O)c1cccn1CC(=O)NC1CCN(Cc2ccccc2)CC1	n	n	n	n
CNC(=O)C(C)[C@H]1C(=O)/C(=C(O)/C=C/C(C)=C/[C@@H](C)[C@H]2O[C@@]3(C)O[C@H](C=C[C@@]34CO4)[C@@H]2C)C(=O)N1[C@@H]1CC[C@H](O)[C@H](C)O1 (stereo not given in full)	n	n	n	n
CCOC(=O)c1ccc(OCc2nc(-c3ccc(OC)c(OC)c3)no2)cc1	n	n	n	n
O=C(Cc1ccccc1)Nc1nnc(-c2cccc(F)c2)o1	n	n	n	n
C(=C\c1ccccc1)/CSc1nnc(-c2ccco2)o1	n	n	32	n
COc1ccc(NC(=O)Cn2c(=O)n(-c3ccc(CC(=O)NCc4ccco4)cc3)c(=O)c3ccccc32)cc1Cl	n	n	n	75
COc1ccc(-n2nnc(C(=O)Nc3nc(C)c(C)s3)n2)cc1	34	48	42	n
O=C1CC(c2ccc(Cl)cc2)c2c(nc(-c3ccccc3)[nH]c2=O)N1 (stereo not given)	n	n	n	61
CC1NC(=O)[C@H]2C[C@H](C(=O)Nc3cccnc3)[C@@H]1N2Cc1ccccc1 (stereo not given in full)	n	n	n	n
CC12c3ccc4c(c3C(=O)c3occ(c31)C(=O)CC2O)CCC4=O (stereo not given)	n	n	54	n
O=C(NCc1ccccn1)c1cn(-c2cccc(Cl)c2)nn1	n	33	n	n
CCc1ccc(NC(=O)COc2cccc(-n3cnnn3)c2)cc1	63	n	n	n
CCOc1cccc(-c2noc(-c3nn(-c4cccc(C)c4)ccc3=O)n2)c1	n	n	n	88
Cc1ccc(-c2nc(C)cc(OCC(=O)Nc3ccc(C)c(F)c3)n2)cc1	n	n	n	n
COc1ccc(NC(=O)c2ccccc2-c2nc(-c3ccc(Cl)cc3)no2)cc1OC	n	n	n	n
Cc1c(-c2noc(-c3cccnc3)n2)nnn1-c1ccc(F)cc1	n	n	n	n
CO/C=C/C(=O)c1cc2cnc3c(=N)cc(NC(C)=O)c([nH]1)c23	n	54.4	42.7	41.5
O=C(CS(=O)(=O)c1cn(CC(=O)N2CCCC2)c2ccccc12)Nc1ccccc1C(F)(F)F	n	n	n	n
CC(C)(C)c1ccc(C(=O)Nc2ccc([C@@H](O)[C@H]3COCC(=O)N3)cc2)cc1	n	n	47	n
CC1CCN(C(=O)c2[nH]nc3c2CCc2ccccc2-3)CC1	n	n	n	n
O=C(NCc1cccc(F)c1)c1cc(C2CC2)n2nccc2n1	n	n	n	n
O=C(NCCCc1nc2ccccc2n1Cc1c(F)cccc1Cl)c1ccco1	n	34.2	n	n
COc1ccc(OC(=O)CN(c2cccc(C(F)(F)F)c2)S(=O)(=O)c2ccccc2)cc1	n	n	n	n
CC(C)Oc1ccc(C(=O)CN2C(=O)COc3ccccc3C2=O)cc1Cl	n	n	n	n
CCOc1ccc(-c2cnc(NCc3cccc(C)c3)n2C)cc1	n	n	n	53
SMILES	USP30 inh	USP17 inh	USP28 inh	USP8 block
CCc1ccc(CNC(=O)C2CCc3nc(N4CCN(C(C)=O)CC4)sc3C2)cc1 (stereo not given)	n	n	n	n
Cc1ccc(Nc2c(S(=O)(=O)c3ccc(C)cc3)cnc3ccc(Cl)cc23)cc1	n	n	n	n
Cc1noc(CN2CCC3(CC2)CC3c2nc(-c3cccc(Cl)c3)no2)n1 (stereo not given)	n	n	n	n
COC(=O)c1ccc(NC(=O)CSc2nc3ncc(Cl)cc3[nH]2)cc1	n	n	n	n
CC(C)c1ccc(CNc2nc3nc(CN4CCCC4)cc(=O)n3[nH]2)cc1	n	n	n	n
N#Cc1ccc(NC(=O)COc2ccc3oc4ccccc4c3c2)cc1	n	45.2	n	n
Cc1noc(-c2cccc(=O)n2CC(=O)Nc2ccc(C)c(F)c2)n1	31	n	n	n
Cc1cccc(C)c1OCC(=O)Nc1ccc2c(c1)NC(=O)C(C)O2 (stereo not given)	n	n	n	n
COc1ccc(OC)c(NC(=O)c2c(-c3ccccc3)nnc3ccc(C)cc23)c1	n	x	n	n
Cc1cccc(-n2ncc(C(=O)Nc3cccc(F)c3)c2-n2cccc2)c1	34	n	n	n
Cc1ccc(C)c(NC(=O)CSc2nnc(-c3ccccn3)n2Cc2ccco2)c1	62	39	n	n
Cc1ccc(NC(=O)c2cc(-c3cccnc3)n(-c3ccccc3)n2)nc1	51.0	31.8	n	n
O=C(O)CNC(=O)N[C@H]1C[C@H]2CN(Cc3ccccc3)Cc3ccccc3CN2C1	n	n	n	n
COc1ccc(OC)c(NC(=O)c2sc(-c3ccccc3)nc2C)c1	74	51	44	42
CCN1CCN(c2nc3c(c(=O)[nH]c(=O)n3C)n2CCc2ccc(OC)cc2)CC1	n	n	n	n
O=C(COc1ccc(F)cc1)Nc1cnc(-c2ccc(Cl)cc2)nc1	35	74	n	95
CCOc1ccccc1C(=O)[C@@H]1[C@@H]2CCCN2[C@]2(C(=O)Nc3c2ccc(C)c3C)[C@@]12C(=O)Nc1ccccc12	n	n	n	n
O=C(NC1CCN(Cc2ccccc2)CC1)c1[nH]nc2c1CCc1ccccc1-2	n	n	62.1	n
CSc1nnc(NC(=O)c2cc(-c3cc(Cl)ccc3O)n[nH]2)s1	n	n	n	n
CC(=O)Nc1ccc(NC(=O)c2cc(-c3cc(C)cc(C)c3O)n[nH]2)cc1	62.2	35.0	45.5	n
O=C(Nc1ccccc1-c1nc(-c2ccccn2)no1)c1ccc(Cl)cc1	n	35	n	n
CCC(=O)c1ccc(OCC(=O)Nc2ccc(C#N)cc2)cc1	n	46.8	n	n
O=c1[nH]c2ccc(NCc3cccc(OCc4ccc(F)cc4)c3)cc2[nH]1	n	n	n	n
COc1cc(C(C(=O)NC(C)(C)C)N(Cc2ccccc2Cl)C(=O)c2cccc(-n3cnnn3)c2)cc(OC)c1OC (stereo not given)	n	n	n	n
CC(=O)Nc1ccc(S(=O)(=O)NCc2nnc3c(C(F)(F)F)cc(Cl)cn23)cc1	n	n	n	n
SMILES	USP30 inh	USP17 inh	USP28 inh	USP8 block
CC1(C)Cc2c(sc3nc(-c4ccccc4)nc(SCC(=O)Nc4cccc5ccccc45)c23)CO1	n	n	n	n
CCCc1ccc(S(=O)(=O)Nc2ccccc2F)cc1	31.7	n	n	n
Cc1cc(Cl)ccc1NC(=O)COC(=O)c1n[nH]c2ccccc12	n	n	n	31.0
CCOC(=O)C1=C(COc2ccc(C(=O)CC)cc2)NC(=O)NC1C (stereo not given)	n	n	n	n
CCCCCCCc1cc(OC(=O)c2c(CCCCCCC)cc(O)cc2O[C@@H]2O[C@H](CO)[C@H](O)[C@H](O)[C@H]2O)cc(O)c1C(=O)O	107.9	101.8	100.5	99.0
Oc1cc(OCCN2CCOCC2)ccc1-c1[nH]ncc1-c1ccc(Cl)cc1	n	n	n	83.8
COc1cccc(N2CC(NS(=O)(=O)c3ccc4ccccc4c3)CC2=O)c1 (stereo not given)	33	n	n	n
COCCn1c(SC(C(=O)Nc2cc(C)ccc2OC)c2ccccc2)nnc1-c1ccc(Cl)cc1 (stereo not given)	n	n	n	n
O=C(Nc1ccccc1Cl)c1ccc(CN2CCC(Cc3ccccc3)CC2)cc1	n	n	n	n
